For 20 compounds, growth inhibition, inhibition and outcome results are on record in PubChem BioAssay.

Structures are written as SMILES. A number with no mark means an inactive call. For some of these results: Potency and affinity values are given separately. Activity calls are given as the source filed them. Unless noted, no rule for the calls is given here.

The nature of experiment [1]: antimalarial activity against Dd2 strain (AID 2302;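 active = growth inhibition above 50% at the single 2 µM test dose, taken to imply half-maximal potency below 2 µM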;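 also: 0% = DMSO untreated growth and 100% = chloroquine plus artemisinin killed control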). To be noted: P. falciparum Dd2 in RBCs, LDH growth readout, 72 h; at 2 µM; stronger effect = higher value.
A short description of experiment [2]: HepG2 cytotoxicity, primary screen, cytotoxicity control for P. falciparum antimalarial project, cell-based, ATP luminescence (AID 2303;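 active = inhibition above 50%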;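 also: 0% = DMSO wells and 100% = digitonin-killed cells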). To be noted: HepG2 viability, 24-48 h, at 10 µM, stronger effect = higher value.
The target in experiment [3] is L-lactate dehydrogenase (Plasmodium falciparum (isolate CDC / Honduras)) (UniProt Q27743). Kind of experiment: PfLDH activity inhibition – cell lysate, 3D7 strain, counter-screen for P. falciparum growth inhibition project (AID 2304).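 Also: 0% = vehicle and 100% = reference inhibitor.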 To be noted: P. falciparum 3D7 crude extract, LDH APAD/NBT absorbance; at 2 µM; stronger effect = higher value.
L-lactate dehydrogenase (Plasmodium falciparum (isolate CDC / Honduras)), sequence (Q27743 whole entry, looked up): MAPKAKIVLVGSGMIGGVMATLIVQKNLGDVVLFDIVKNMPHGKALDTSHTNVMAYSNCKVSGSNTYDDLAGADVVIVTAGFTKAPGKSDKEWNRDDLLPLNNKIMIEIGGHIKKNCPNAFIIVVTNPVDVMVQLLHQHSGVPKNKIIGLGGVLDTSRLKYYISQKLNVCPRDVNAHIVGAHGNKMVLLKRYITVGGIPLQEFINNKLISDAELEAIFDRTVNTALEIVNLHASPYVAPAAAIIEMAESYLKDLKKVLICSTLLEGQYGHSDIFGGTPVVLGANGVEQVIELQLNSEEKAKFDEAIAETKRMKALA
Experiment [4] is described as follows: inhibition of 3D7 malaria parasite growth – strain 3D7 (AID 2306).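 Also: 0% = DMSO wells and 100% = chloroquine plus artemisinin control wells.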 Conditions: P. falciparum 3D7 erythrocytic growth, LDH absorbance, 72 h; at 2 µM; stronger effect = higher value.
Experiment [5] concerns the target Calcium-dependent protein kinase 1 (Plasmodium falciparum (isolate 3D7)) (UniProt P62344). Briefly: PfCDPK1 kinase inhibitors, biochemical, TCAMS library (AID 1159585; cut-off not given, nearly all actives have IC50 up to about 0.98 µM;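 also: inhibitors leave more ATP so luminescence rises with inhibition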). Conditions: recombinant PfCDPK1, Kinase-Glo ATP depletion luminescence.
For experiment [6], the target named is Plasmodium falciparum protein kinase 6 (PK6, PF3D7_1337100) (UniProt Q8IDW1). Kind of experiment: PfPK6 kinase inhibitors, biochemical, TCAMS library (AID 1159586). Conditions: recombinant PfPK6, Kinase-Glo ATP depletion luminescence.
Plasmodium falciparum protein kinase 6 (PK6, PF3D7_1337100), sequence (Q8IDW1 1-305): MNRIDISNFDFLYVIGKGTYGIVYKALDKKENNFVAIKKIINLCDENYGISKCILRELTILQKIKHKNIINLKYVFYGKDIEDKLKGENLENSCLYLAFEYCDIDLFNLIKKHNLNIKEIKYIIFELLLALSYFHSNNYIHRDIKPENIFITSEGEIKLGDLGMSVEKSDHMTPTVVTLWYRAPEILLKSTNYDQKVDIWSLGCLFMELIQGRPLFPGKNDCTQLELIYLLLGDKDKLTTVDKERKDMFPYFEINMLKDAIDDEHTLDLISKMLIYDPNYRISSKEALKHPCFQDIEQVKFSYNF
Experiment [7] concerns the target Protein kinase 7 (PK7), Plasmodium falciparum 3D7 (PF3D7_0213400) (UniProt Q7YTF7). Kind of experiment: inhibition of Plasmodium PK7 catalytic activity – biochemical, TCAMS antimalarial set, Kinase-Glo luminescence (AID 1159587). Conditions: recombinant PfPK7, Kinase-Glo ATP depletion luminescence.
For experiment [8], the target named is Calcium-dependent protein kinase 4 (Plasmodium falciparum (isolate 3D7)) (UniProt Q8IBS5). Kind of experiment: PfCDPK4 kinase inhibitors, biochemical, TCAMS library (AID 1159588; cut-off not given, nearly all actives have IC50 up to about 0.91 µM). Conditions: recombinant PfCDPK4, Kinase-Glo ATP depletion luminescence.
Calcium-dependent protein kinase 4 (Plasmodium falciparum (isolate 3D7)), sequence (Q8IBS5 whole entry, looked up): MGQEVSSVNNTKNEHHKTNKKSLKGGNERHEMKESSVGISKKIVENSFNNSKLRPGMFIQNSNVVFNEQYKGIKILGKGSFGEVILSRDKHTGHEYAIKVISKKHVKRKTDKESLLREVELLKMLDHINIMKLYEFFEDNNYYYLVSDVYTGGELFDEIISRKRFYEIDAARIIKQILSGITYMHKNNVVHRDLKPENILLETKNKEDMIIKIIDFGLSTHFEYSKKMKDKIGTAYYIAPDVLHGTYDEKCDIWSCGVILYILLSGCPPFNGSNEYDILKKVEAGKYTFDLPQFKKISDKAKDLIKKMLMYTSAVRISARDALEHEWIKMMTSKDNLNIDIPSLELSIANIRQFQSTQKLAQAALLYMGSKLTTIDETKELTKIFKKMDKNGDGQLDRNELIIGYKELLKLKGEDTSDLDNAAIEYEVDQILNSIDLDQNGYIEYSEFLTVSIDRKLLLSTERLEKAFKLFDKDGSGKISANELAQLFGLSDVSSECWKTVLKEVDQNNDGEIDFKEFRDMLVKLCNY

Protein kinase 7 (PK7), Plasmodium falciparum 3D7 (PF3D7_0213400), sequence (Q7YTF7 1-343): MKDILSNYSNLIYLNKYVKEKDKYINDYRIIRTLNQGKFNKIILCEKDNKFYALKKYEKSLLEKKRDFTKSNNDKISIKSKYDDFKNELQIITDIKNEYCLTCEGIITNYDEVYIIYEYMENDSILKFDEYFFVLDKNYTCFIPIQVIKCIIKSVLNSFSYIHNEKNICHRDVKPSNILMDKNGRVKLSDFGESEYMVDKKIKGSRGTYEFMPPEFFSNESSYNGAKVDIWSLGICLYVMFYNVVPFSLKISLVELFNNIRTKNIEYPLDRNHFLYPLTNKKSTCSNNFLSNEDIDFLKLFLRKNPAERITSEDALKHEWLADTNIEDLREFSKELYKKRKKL
Calcium-dependent protein kinase 1 (Plasmodium falciparum (isolate 3D7)), sequence (P62344 whole entry, looked up): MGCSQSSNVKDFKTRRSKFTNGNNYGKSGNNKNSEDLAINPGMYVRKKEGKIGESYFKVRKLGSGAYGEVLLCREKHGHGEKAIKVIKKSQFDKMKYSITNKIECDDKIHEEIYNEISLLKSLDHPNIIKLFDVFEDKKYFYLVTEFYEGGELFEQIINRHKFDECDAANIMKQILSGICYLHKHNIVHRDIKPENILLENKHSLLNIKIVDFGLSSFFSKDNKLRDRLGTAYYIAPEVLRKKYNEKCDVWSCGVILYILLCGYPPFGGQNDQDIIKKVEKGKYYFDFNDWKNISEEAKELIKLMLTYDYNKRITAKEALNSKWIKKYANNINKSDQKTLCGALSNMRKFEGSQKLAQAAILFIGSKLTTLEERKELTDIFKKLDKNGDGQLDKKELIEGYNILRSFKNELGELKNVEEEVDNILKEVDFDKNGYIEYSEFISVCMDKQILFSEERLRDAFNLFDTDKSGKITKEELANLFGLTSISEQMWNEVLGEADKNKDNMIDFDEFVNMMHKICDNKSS

As for `O=C1NC(=S)NC1=CC=Cc1ccc([N+](=O)[O-])o1`, the results for the growth inhibition in experiment [1] and in experiment [4] were 30% and 82% (active), respectively. Also, the inhibition in experiment [2] was 7%; in experiment [3] it was 2%. Further, the result in experiment [5], in experiment [6], in experiment [7] and in experiment [8] was inactive.

Consider `COc1ccccc1CCNc1nc(C)cc(N[C@@H](CC(C)C)C(=O)Nc2ccccc2)n1`, for which the growth inhibition was 76% (active) in experiment [1] and 101% (active) in experiment [4]. Besides, the figures for the inhibition in experiment [2] and in experiment [3] were 16% and -2%, respectively. The result in experiment [5], in experiment [6], in experiment [7] and in experiment [8] was inactive.

Consider `Cc1cccc2[nH]c(-c3ccc(-c4cccc(CNCc5ccccc5)c4)s3)nc12`, for which the growth inhibition in experiment [1] was 50% (active); in experiment [4], 99% (active). For the same compound, the inhibition in experiment [2] is 3%; in experiment [3], -3%. The outcome in experiment [5], in experiment [6], in experiment [7] and in experiment [8] was inactive.

Turning to `O=C(Nc1cc(F)cc(F)c1)N1CCOC(CCN2CCC(c3ccccc3)CC2)(c2ccc(Cl)c(Cl)c2)C1` (stereo not given), the growth inhibition was 69% (active) in experiment [1] and 91% (active) in experiment [4]. Besides, the inhibition in experiment [2] was 31%; in experiment [3], 0%. The outcome in experiment [5], in experiment [6], in experiment [7] and in experiment [8] was inactive.

Regarding `C[C@@H](CC1CCCCC1)OC(=O)N(C)[C@H]1CCN(C#N)C1`, the growth inhibition in experiment [1] was 62% (active); in experiment [4] it was 84% (active). Further, the inhibition in experiment [2] is 4%; in experiment [3], -6%. Also, the result in experiment [5], in experiment [6], in experiment [7] and in experiment [8] was inactive.

`O=C(Nc1ccc(Br)cc1)N(CCN1CCOCC1)CC(O)COCc1ccc(F)cc1` (stereo not given): the growth inhibition in experiment [1] is 3%; in experiment [4], 90% (active). Also, the figures for the inhibition in experiment [2] and in experiment [3] were 5% and -1%, respectively. The outcome in experiment [5], in experiment [6], in experiment [7] and in experiment [8] was inactive.

For the compound `COc1ccccc1CC1CCCN(C2CCC(NC(=O)c3cc4ccccc4[nH]3)CC2)C1` (stereo not given), the growth inhibition in experiment [1] is 21%; in experiment [4], 98% (active). Besides, the inhibition in experiment [2] was 23%; in experiment [3], -2%. Besides, the outcome in experiment [5], in experiment [6], in experiment [7] and in experiment [8] was inactive.

Consider `CCn1ncc(Cl)c1CN(C)S(=O)(=O)c1ccc2ccccc2c1`, for which the growth inhibition in experiment [1] was 91% (active); in experiment [4] it was 101% (active). In addition, the inhibition is 16% in experiment [2] and -2% in experiment [3]. In addition, the outcome in experiment [5], in experiment [6], in experiment [7] and in experiment [8] was inactive.

As to `CNC(=O)c1cnc(Nc2ccc(N3CCN(C)CC3)cc2)nc1Nc1cccc(OC(C)C)c1`, the growth inhibition in experiment [1] was 102% (active); in experiment [4] it was 100% (active). The inhibition is 16% in experiment [2] and 4% in experiment [3]. In addition, the result in experiment [5], in experiment [6], in experiment [7] and in experiment [8] was inactive.

In the case of `O=C(NCc1ccc(Cl)c(Cl)c1)c1ccc(-c2nc3ccc(F)cc3[nH]2)cc1`, the results for the growth inhibition in experiment [1] and in experiment [4] were 9% and 93% (active), respectively. The inhibition was 0% in experiment [2] and 1% in experiment [3]. The outcome in experiment [5], in experiment [6], in experiment [7] and in experiment [8] was inactive.

Consider `CN1CCN(CCCN(Cc2cccc(-c3ccc(CNCc4ccc5c(c4)OCO5)cc3)c2)C(=O)Nc2ccccc2)CC1`, for which the values for the growth inhibition in experiment [1] and in experiment [4] were 69% (active) and 98% (active), respectively. Also, the inhibition in experiment [2] was 39%; in experiment [3], 4%. Also, the result in experiment [5], in experiment [6], in experiment [7] and in experiment [8] was inactive.

For `CN1CCc2ccc(NC(=O)Nc3cccc([N+](=O)[O-])c3)cc2C1`, the growth inhibition in experiment [1] is 3%; in experiment [4] it was 87% (active). Moreover, the results for the inhibition in experiment [2] and in experiment [3] were -5% and 0%, respectively. Further, the result in experiment [5], in experiment [6], in experiment [7] and in experiment [8] was inactive.

With `CCCc1cc(=O)[nH]c(-n2nc(C)cc2NC(=O)c2cc3ccccc3o2)n1`, the growth inhibition in experiment [1] is 63% (active); in experiment [4], 90% (active). Also, the values for the inhibition in experiment [2] and in experiment [3] were 39% and -2%, respectively. Also, the result in experiment [5], in experiment [6], in experiment [7] and in experiment [8] was inactive.

`COc1ccc(-c2cccc(CNC3CCN(CC4Cn5c(=O)ccc6ccc(F)c4c65)CC3)c2)cc1` (stereo not given): the values for the growth inhibition in experiment [1] and in experiment [4] were 74% (active) and 101% (active), respectively. The inhibition in experiment [2] is 22%; in experiment [3] it was 0%. The outcome in experiment [5], in experiment [6], in experiment [7] and in experiment [8] was inactive.

Consider `N#Cc1cccc(CN2CCCN(Cc3ccc(C(=O)Nc4ccc(Cl)cc4)cc3)CC2)c1`, for which the growth inhibition in experiment [1] is 21%; in experiment [4], 98% (active). Besides, the inhibition in experiment [2] was 48%; in experiment [3], 1%. In addition, the result in experiment [5], in experiment [6], in experiment [7] and in experiment [8] was inactive.

For `CC(C)C[C@H](NC(=O)c1cc(-c2ccc(F)cc2)no1)C(=O)O` (tested in a mixture with another compound), the results for the growth inhibition in experiment [1] and in experiment [4] were 4% and 82% (active), respectively. The inhibition was 7% in experiment [2] and -2% in experiment [3]. Also, the outcome in experiment [5], in experiment [6], in experiment [7] and in experiment [8] was inactive.

Regarding `CCCCNC[C@@H](O)[C@H](Cc1ccccc1)NC(=O)c1cc2c3c(c1)c(CC)cn3CCS(=O)(=O)N2C`, the growth inhibition is 98% (active) in experiment [1] and 99% (active) in experiment [4]. The values for the inhibition in experiment [2] and in experiment [3] were -6% and -3%, respectively. Also, the result in experiment [5], in experiment [6], in experiment [7] and in experiment [8] was inactive.

`Cc1cccc2[nH]c(-c3ccc(-c4cccc(CNCCCN5CCCC5=O)c4)s3)nc12`: the values for the growth inhibition in experiment [1] and in experiment [4] were 26% and 101% (active), respectively. In addition, the inhibition was 14% in experiment [2] and -9% in experiment [3]. In addition, the result in experiment [5], in experiment [6], in experiment [7] and in experiment [8] was inactive.

`FC(F)(F)c1ccc2nc(-c3ccc(-c4ccc(CNCc5cnn(-c6ccccc6)n5)cc4)cc3)[nH]c2c1`: the growth inhibition in experiment [1] is 76% (active); in experiment [4], 100% (active). Besides, the inhibition was 35% in experiment [2] and -1% in experiment [3]. Besides, the result in experiment [5], in experiment [6], in experiment [7] and in experiment [8] was inactive.

With `CCN(CCNS(C)(=O)=O)c1ccc(N)c(C)c1`, the growth inhibition in experiment [1] is 11%; in experiment [4] it was 91% (active). Further, the inhibition in experiment [2] and in experiment [3] was -4% throughout. For the same compound, the outcome in experiment [5], in experiment [6], in experiment [7] and in experiment [8] was inactive.
